RORg inh = qHTS for inhibitors of ROR gamma transcriptional activity. Nuclear receptor ROR-gamma (Mus musculus), P51450. actives 5.4% (n = 310,000). Drosophila S2 Gal4-RORgamma UAS-luciferase reporter, 20 h. Potency, µM (series often up to 53.6 µM), usual class: inhibitors; note: nearly all actives have a fitted effect of over 60% in size
Target sequence (P51450 whole entry, looked up, the tested form may be a part): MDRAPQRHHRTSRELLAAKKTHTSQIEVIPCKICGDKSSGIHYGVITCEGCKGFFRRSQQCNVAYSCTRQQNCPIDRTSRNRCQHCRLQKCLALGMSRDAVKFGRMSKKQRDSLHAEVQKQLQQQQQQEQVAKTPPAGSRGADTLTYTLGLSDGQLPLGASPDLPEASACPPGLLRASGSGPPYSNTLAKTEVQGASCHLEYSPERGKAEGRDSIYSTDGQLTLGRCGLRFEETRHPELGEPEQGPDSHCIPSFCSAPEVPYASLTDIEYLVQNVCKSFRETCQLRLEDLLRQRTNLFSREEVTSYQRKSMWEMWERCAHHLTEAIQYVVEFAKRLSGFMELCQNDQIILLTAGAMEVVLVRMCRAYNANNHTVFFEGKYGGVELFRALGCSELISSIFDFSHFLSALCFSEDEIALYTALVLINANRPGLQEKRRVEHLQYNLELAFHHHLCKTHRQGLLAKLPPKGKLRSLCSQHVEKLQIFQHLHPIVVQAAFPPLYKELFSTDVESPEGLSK
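Stable Schneider cell line, Gal4 DNA-binding domain fused to ROR gamma, UAS-luciferase. Cmpd 1 hr RT → CuSO4 700 uM final → 20 hr RT → luciferase reagent 10 min → luminescence.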
Luc counter = Counterscreen for Luciferase (Kinase-Glo TM) Inhibition | actives 0.28% (n = 200,000) | Luciferin 4-monooxygenase (Photuris pensylvanica), Q27757 | Potency, µM (titrated, usually from 38.3 µM), actives largely listed as inhibitors | Kinase-Glo luciferase, ATP luminescence, 8 min; note: nearly all actives have a fitted effect of over 60% in size
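Inhibition of Kinase-Glo luciferase light generation was assessed at 10 uM ATP in pH 7.2 imidazole buffer, with luminescence measured after eight minutes at ambient temperature.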
Gal4-VP16 FLuc = VP16 counterscreen qHTS for inhibitors of ROR gamma transcriptional activity; Drosophila S2 Gal4-VP16 UAS-luciferase, luminescence, 20 h; Potency, µM (series often up to 53.6 µM), hits mostly inhibitors; actives 3.5% (n = 310,000); AID 2546, 2010;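 note: Gal4-VP16 expression switched on by copper sulfate through the metallothionein promoter; nearly all actives have a fitted effect of over 50% in size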
A number is an active result; [ ] = dose if it differs, or a comment. Hits are enriched below; roughly 6.4% of the tested compounds scored in any of these assays. Calls come from the whole dose curve; as a rule, active = well fitted curve in the direction sought with a large enough effect; inconclusive = small, poorly fitted or top-dose-only effect, or another doubt; inactive = no such curve, though single readings can be large; an effect the other way counts as inactive or inconclusive.

For Cn1c(=O)n(C)c2cc(/C=N/NC(N)=S)ccc21 the results were RORg inh inactive, Luc counter inactive and Gal4-VP16 FLuc inactive.
`CNC(=O)C1(C(F)(F)F)C/C(=C\Cc2ccccc2)CCCO1` (configuration not stated) gave RORg inh inactive and Gal4-VP16 FLuc inactive.
COc1ccc(C2CC(c3ccccc3)Oc3cc(OC)c(OC)c(OC)c32)cc1 (configuration not stated) was read as RORg inh inactive and Gal4-VP16 FLuc inactive.
`Cc1cc(C)nc(SCC(=O)Nc2nc(-c3ccccc3)c(-c3ccccc3)o2)n1` gave RORg inh 11.2µM, Luc counter inactive and Gal4-VP16 FLuc 20µM.
OC(c1ccccn1)(c1ccccn1)c1ccccn1 was read as RORg inh inconclusive, Luc counter inactive and Gal4-VP16 FLuc inactive.
For CCOc1ccc(C(C(=O)NC2CCCCC2)N(C(=O)c2csnn2)C2CC2)cc1 (configuration not stated) the results were RORg inh inactive and Gal4-VP16 FLuc inactive.
Screening O=C(N/N=C1\CC2CC=CC12)c1ccc(COc2ccccc2)cc1 (configuration not stated) returned RORg inh 5µM, Luc counter inactive and Gal4-VP16 FLuc 5µM.
For COc1cc(/C=N/NC(=O)c2cc(-c3ccccc3)nc3ccccc23)cc(OC)c1O the results were RORg inh inactive and Gal4-VP16 FLuc inactive.
`O=C(COC(=O)c1n[nH]c2ccccc12)Nc1ccc(S(=O)(=O)N2CCCC2)cc1` gave RORg inh inactive, Luc counter inactive and Gal4-VP16 FLuc 10µM.
Screening O=C(O)CSCc1cn2cc(Cl)ccc2n1 returned RORg inh inactive, Luc counter inactive and Gal4-VP16 FLuc inactive.
O=C(CN1CCN(Cc2ccccc2Cl)C1=O)NCc1ccccn1 was read as RORg inh inactive and Gal4-VP16 FLuc inactive.
O=C1/C(=C/c2cccnc2)SC(=S)N1c1ccc(O)cc1 was read as RORg inh inactive and Gal4-VP16 FLuc inactive.
Screening COc1ccc(/C=C/C(=O)ONC2=NCCCCC2)cc1OC returned RORg inh 11µM, Luc counter inactive and Gal4-VP16 FLuc inactive.
`CCOC(=O)C(NCc1ccc(F)cc1)(NC(=O)c1ccccc1)C(F)(F)F` (configuration not stated) gave RORg inh inactive, Luc counter inactive and Gal4-VP16 FLuc inactive.
`CC(CN(C)C)NC(=O)c1ccc(-n2c(=O)c(=O)[nH]c3ccccc32)cc1` (configuration not stated) gave Luc counter inactive.
`O=P(O)(O)OP(=O)(O)O` gave RORg inh inactive[10 µM], Luc counter inactive[7.66 µM] and Gal4-VP16 FLuc inactive.
Screening COc1cccc(C(=O)NCC(=O)NCc2cc(=O)n(C)c(=O)n2C)c1OC returned RORg inh inactive and Gal4-VP16 FLuc inactive.
`CN1CCN(c2ccc(-c3ccc4ccccc4n3)cc2)CC1` gave RORg inh 0.32µM, Luc counter inconclusive and Gal4-VP16 FLuc inconclusive.
For CC(C)C[C@H](NC(=O)CNC(=O)[C@H](C)NC(=O)[C@H](CC(C)C)NC(=O)[C@H](CCCNC(=N)N)NC(=O)[C@H](Cc1cnc[nH]1)NC(=O)[C@@H](NC(=O)[C@@H](N)C(C)C)[C@@H](C)O)C(=O)N[C@@H](CC(C)C)C(=O)N[C@@H](CO)C(=O)N[C@@H](CCCNC(=N)N)C(=O)N[C@@H](CO)C(=O)NCC(=O)NCC(=O)N[C@H](C(=O)N[C@H](C(=O)N[C@@H](CCCCN)C(=O)N[C@@H](CC(N)=O)C(=O)N[C@@H](CC(N)=O)C(=O)N[C@@H](Cc1ccccc1)C(=O)N[C@H](C(=O)N1CCC[C@H]1C(=O)N[C@H](C(=O)N[C@@H](CC(N)=O)C(=O)N[C@H](C(=O)NCC(=O)N[C@@H](CO)C(=O)N[C@@H](CCCCN)C(=O)N[C@@H](C)C(=O)N[C@@H](Cc1ccccc1)C(N)=O)C(C)C)[C@@H](C)O)C(C)C)C(C)C)C(C)C the results were RORg inh inactive and Gal4-VP16 FLuc inactive.
`c1ccc(-n2nnnc2Oc2cccc3cccnc23)cc1` gave RORg inh 7.1µM, Luc counter inactive and Gal4-VP16 FLuc 4.5µM.
For COc1ccc(/C=C/c2ccncc2)cc1OC the results were RORg inh inactive, Luc counter inactive and Gal4-VP16 FLuc inactive.
For CCCCNC(=S)NNC(=O)c1ccoc1C the results were RORg inh 8.9µM, Luc counter inactive and Gal4-VP16 FLuc inactive.
`O=C(NCc1n[nH]c(=S)n1Cc1ccccc1)c1ccc(Cl)cc1Cl` gave RORg inh inconclusive, Luc counter inactive and Gal4-VP16 FLuc inactive.
c1ccc(CCn2cnc3ccccc32)cc1 was read as RORg inh 13µM, Luc counter inactive and Gal4-VP16 FLuc inconclusive.
COC(=O)c1c(NC(=S)Nc2ccc(CC(=O)O)cc2)sc(C)c1C was read as RORg inh inactive, Luc counter inactive and Gal4-VP16 FLuc inactive.
Screening COc1ccc(Br)cc1C(=O)Nc1ccc(C(=O)O)cc1 returned RORg inh inactive, Luc counter inactive and Gal4-VP16 FLuc inactive.
For CC(NC(=O)Nc1cccc(Cl)c1)C(c1cccs1)N1CCCC1 (configuration not stated) the results were RORg inh inactive, Luc counter inactive and Gal4-VP16 FLuc inactive.
Screening CSc1cnc2c(N)nc(N(C)C)nc2n1 returned RORg inh inactive, Luc counter inactive and Gal4-VP16 FLuc inactive.
For O=C(CCc1ccccc1)NNC(=S)NC(=O)c1ccccc1 the results were RORg inh 4.5µM, Luc counter inactive and Gal4-VP16 FLuc inconclusive.
COc1cc(OC)cc(C(=O)N[C@@H](CCSC)c2nc3ccccc3[nH]2)c1 was read as RORg inh inactive, Luc counter inactive and Gal4-VP16 FLuc inactive.
O=c1[nH]c(-c2ccccc2)c(-c2ccccc2)nc1[N+](=O)[O-] was read as RORg inh inactive and Gal4-VP16 FLuc inactive.
COc1cccc(-c2c(C(=O)N/N=C/c3sccc3C)nnn2-c2nonc2N)c1 was read as RORg inh 8.9µM and Gal4-VP16 FLuc 22µM.
COc1ccc(NC(=O)CN2C(=O)COc3ccc(S(=O)(=O)N4CCOCC4)cc32)cc1Cl was read as RORg inh inactive and Gal4-VP16 FLuc inactive.
For NC(=O)c1cnn(-c2ccc3ccccc3c2)c1N the results were RORg inh inconclusive, Luc counter inactive and Gal4-VP16 FLuc inactive.
For COc1ccc(O)c(C(=O)CC(=O)c2ccccc2)c1 the results were RORg inh 7.08µM, Luc counter inactive and Gal4-VP16 FLuc 12.6µM.
`COc1ccc(/C=C2\SC(=S)N(CC3CCCO3)C2=O)cc1` (configuration not stated) gave RORg inh inactive and Gal4-VP16 FLuc inactive.
Screening O=C(NCCc1ccccc1)c1ccc2c(c1)OCCO2 returned RORg inh 1.4µM and Gal4-VP16 FLuc 1.3µM.
For COc1cc(NC(=O)CCc2nnc3ccc(N4CCC5(CC4)OCCO5)nn23)cc(OC)c1 the results were RORg inh inactive and Gal4-VP16 FLuc inactive.
For CCC1ON(C(C)C)C2c3nc4ccccc4n3CC12 (configuration not stated) the results were RORg inh inactive and Gal4-VP16 FLuc inactive.
CCOC(=O)C1(CCc2ccccc2)CCN(Cc2cc(OC)c(OC)cc2OC)CC1 was read as RORg inh inconclusive and Gal4-VP16 FLuc inactive.
`C(=N\NC1=Nc2cccc3cccc1c23)/c1cccnc1` gave RORg inh inconclusive, Luc counter inactive and Gal4-VP16 FLuc inactive.
`Cc1ccc(NC2=CC(=O)c3sc(C)nc3C2=O)cc1` gave RORg inh 2.24µM and Gal4-VP16 FLuc 2.51µM.
For COc1ccc(S(=O)(=O)NCC(=O)Nc2cccc(C)c2C)cc1OC the results were RORg inh inactive, Luc counter inactive and Gal4-VP16 FLuc inactive.
Fc1ccccc1NC(=S)Nn1cnnc1 was read as RORg inh inactive and Gal4-VP16 FLuc inactive.
For O=C(Nc1nc2ccccc2[nH]1)c1cc2ccccc2o1 the results were RORg inh 2.5µM, Luc counter inactive and Gal4-VP16 FLuc 7.9µM.

Screening data: PubChem, National Center for Advancing Translational Sciences (NCATS)
